Data as given in PubChem BioAssay (Tox21).
A number with no mark means an inactive call. Results filed as inconclusive are left out. A call without a number means that no potency is given here. Active and inactive are the calls of the source. Unless noted, calls come from the whole dose curve.

Tests used:
[1] = Nuclear factor erythroid 2-related factor 2/antioxidant responsive element (Nrf2/ARE) small molecule agonists: qHTS cell viability counter screen in human keratinocytes (AID 1919968; active = well fitted curve in the direction sought with a large enough effect in the repeat runs; an effect the other way counts as inactive or inconclusive; note: nearly all actives have a fitted effect of over 55% in size; note: potency is the fitted concentration of half-maximal effect)
Outline: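 KeratinoSens cells (HaCaT keratinocytes stably carrying an ARE-luciferase reporter) were seeded at 1,500 cells/well and rested 5 h at 37 C/5% CO2. They were then exposed to compounds in DMSO for 23 h. Viability was read by CellTiter-Fluor fluorescence after 1 h.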

[2] = Nuclear factor erythroid 2-related factor 2/antioxidant responsive element (Nrf2/ARE) small molecule agonists: luciferase reporter gene qHTS assay in human keratinocytes (AID 1919969); note: nearly all actives have a fitted effect of over 35% in size
[3] = biological target: Gonadotropin-releasing hormone receptor (Homo sapiens) (UniProt P30968); experiment: Human gonadotropin-releasing hormone receptor (GnRHR) small molecule agonists, calcium flux assay in GnRHR-HEK293 cells (AID 1920063); note: nearly all actives have a fitted effect of over 35% in size
Outline: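 HEK293 cells stably expressing human GnRHR were plated 18 h at 37 °C, loaded with calcium dye 1 h at 37 °C, then given compound in agonist mode; fluorescence (Ex/Em 480/540) read kinetically for 3 min at 1 s intervals.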

[4] = biological target: KiSS-1 receptor (Homo sapiens) (UniProt Q969F8); experiment: Human kisspeptin (KISS1R) small molecule agonists, calcium flux assay in KISS1R-HEK293 cells (AID 1920064; active = well fitted curve in the direction sought with a large enough effect in the repeat runs; an effect the other way counts as inactive or inconclusive)
Outline: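 HEK293 cells stably expressing human KISS1R were plated 18 h at 37 °C, loaded with calcium dye for 1 h at 37 °C, then given compound by pin tool. Fluorescence (Ex/Em 480/540) was read kinetically for 3 min.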

[5] = G protein-coupled receptor (GPCR) small molecule agonists, calcium flux assay: HEK293 wild type cell line counter screen (AID 1920065)
Outline: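 Cells were plated and cultured 18 h at 37 C/5% CO2, then loaded with calcium dye for 1 h at 37 C. Compounds in DMSO were pin-transferred in agonist mode, and fluorescence (Ex/Em 480/540) was read kinetically for 3 min at 1 s intervals.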

[6] = p53 small molecule agonists, cell-based qHTS assay with human liver microsomes (AID 1963577);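 note: p53 response element beta-lactamase reporter cells with liver microsomes plus NADPH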
Outline: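 Metabolically competent format: test substances, human liver microsomes and NADPH (both 0.5 mg/mL final) incubated with p53RE-bla cells 16 h at 37 C. Beta-lactamase reporter signal then quantified by fluorescence.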

[7] = p53 small molecule agonists, cell-based qHTS assay with rat liver microsomes (AID 1963578)
Outline: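 Each plate received p53RE-bla cells, then compound, then rat liver microsomes and NADPH (both 0.5 mg/mL final). Plates were held 16 h at 37 C, and beta-lactamase activity was detected with LiveBLAzer over 2 h.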

[8] = p53 small molecule agonists, cell-based qHTS assay with human liver microsomes: qHTS cell viability counter screen (AID 1963579); note: nearly all actives have a fitted effect of over 45% in size; note: potency is the fitted concentration of half-maximal effect
Outline: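 Tox21 library compounds, delivered from DMSO stocks, were tested on p53RE-bla cells together with 0.5 mg/mL human liver microsomes and 0.5 mg/mL NADPH (final) over 16 h at 37 C; CellTiter-Glo luminescence served as the cytotoxicity measure.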

[9] = p53 small molecule agonists, cell-based qHTS assay with rat liver microsomes: qHTS cell viability counter screen (AID 1963580); note: nearly all actives have a fitted effect of over 45% in size; note: potency is the fitted concentration of half-maximal effect
Outline: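 p53RE-bla HCT-116 cells (4,000/well) rested 5 h at 37 C, then given Tox21 compounds in DMSO with rat liver microsomes (0.5 mg/mL final) plus NADPH (0.5 mg/mL final) for 16 h at 37 C. Viability read by CellTiter-Glo luminescence after 30 min at room temperature.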

[10] = p53 small molecule agonists, cell-based qHTS assay: qHTS cell viability counter screen (AID 1963581); note: nearly all actives have a fitted effect of over 45% in size; note: potency is the fitted concentration of half-maximal effect
Outline: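 p53RE-bla HCT-116 cells were exposed to compounds for 16 h at 37 C; after the beta-lactamase FRET read in the same wells, CellTiter-Glo was added and luminescence (intracellular ATP) read after 30 min at room temperature.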

[11] = biological target: 5-hydroxytryptamine receptor 2A (Homo sapiens) (UniProt P28223); experiment: 5-hydroxytryptamine receptor 2A (HTR2A) small molecule antagonists, cell-based qHTS assay (AID 1963586); note: nearly all actives have a fitted effect of over 45% in size
Outline: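 Antagonist-mode intracellular calcium assay: DOI (4 nM) added after 5 min compound pre-incubation at room temperature to dye-loaded HTR2A-CHO cells. Fluorescence followed for 3 min, sampled every second.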

[12] = biological target: 5-hydroxytryptamine receptor 2A (Homo sapiens) (UniProt P28223); experiment: 5-hydroxytryptamine receptor 2A (HTR2A) small molecule agonists, cell-based qHTS assay (AID 1963587); note: nearly all actives have a fitted effect of over 30% in size; note: potency is the fitted concentration of half-maximal effect
Outline: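 HTR2A-CHO cells, plated 18 h at 37 C/5% CO2, dye-loaded 1 h at 37 C; compounds in DMSO added by pin tool (agonist mode). Intracellular calcium flux read as kinetic fluorescence on FDSS over 2 min at 1 s intervals.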

[13] = biological target: Muscarinic acetylcholine receptor M1 (Homo sapiens) (UniProt P11229); experiment: Cholinergic receptor muscarinic 1 (CHRM1) small molecule antagonists, cell-based qHTS assay (AID 1963588); note: nearly all actives have a fitted effect of over 40% in size; note: potency is the fitted concentration of half-maximal effect
Outline: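 CHRM1-CHO calcium-flux assay, antagonist mode. Cells were seeded 18 h, dye-loaded 1 h at 37 C and given compound for 5 min at RT, then acetylcholine was added at 50nM. FDSS fluorescence was read 3 min; 15 concentrations, three runs.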

[14] = biological target: Muscarinic acetylcholine receptor M1 (Homo sapiens) (UniProt P11229); experiment: Cholinergic receptor muscarinic 1 (CHRM1) small molecule agonists, cell-based qHTS assay (AID 1963589); note: nearly all actives have a fitted effect of over 35% in size; note: potency is the fitted concentration of half-maximal effect
Outline: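 CHO cells stably expressing human CHRM1, seeded 18 h at 37 C/5% CO2, dye-loaded 1 h at 37 C, then given compound in agonist mode; intracellular calcium fluorescence read kinetically at 1 s intervals. Fifteen concentrations, three independent runs.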

[15] = biological target: D(2) dopamine receptor (Homo sapiens) (UniProt P14416); experiment: Dopamine D2 receptor (DRD2) small molecule agonists, cell-based qHTS assay (AID 1963594); note: nearly all actives have a fitted effect of over 35% in size
Outline: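 HEK293 cells stably expressing DRD2 were cultured 24 h at 37 C, then given Ro20-1724 (0.1 mM final) and compounds for 10 min at room temperature. NKH477 (200nM) was then added for 30 min. cAMP was read by HTRF.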

[16] = biological target: D(2) dopamine receptor (Homo sapiens) (UniProt P14416); experiment: Dopamine D2 receptor (DRD2) small molecule antagonists, cell-based qHTS assay (AID 1963595; active = well fitted inhibition curve with a large enough effect in the signal ratio in the repeat runs, with a control signal flat; the % refers to the signal ratio; note: potency is the fitted concentration of half-maximal effect)
Outline: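 Readout: HTRF cAMP, cAMP-d2 competing with cellular cAMP for anti-cAMP cryptate, read after 1 h. Cells: DRD2-HEK293. Conditions: 0.1 mM Ro20-1724, 12 nM quinpirole, 200 nM NKH477, 30 min RT.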

[17] = biological target: Beta-2 adrenergic receptor (Homo sapiens) (UniProt P07550); experiment: Adrenergic beta2 receptor (ADRB2) small molecule antagonists, cell-based qHTS assay (AID 1963592); note: nearly all actives have a fitted effect of over 50% in size; note: potency is the fitted concentration of half-maximal effect
Outline: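 Cells (CHO, stable ADRB2 overexpression) incubated 18-20hr at 37C; compounds added from DMSO; agonist mix (1nM isoproterenol, 100uM IBMX, 25uM Ro-20-1724) added; 0.5hr RT; d2-cAMP and anti-cAMP-cryptate added; 1hr RT; 665/615 nm read.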

[18] = cAMP Responsive Elements (CRE) small molecule agonists, cell-based qHTS assay (AID 1963590)
Outline: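 CRE-bla HEK 293T cells in DMEM with 10% dialyzed FBS, NEAA, pyruvate and 25 mM HEPES were plated 18 h at 37 C/5% CO2, then exposed to compounds in DMSO for 3 h before LiveBLAzer B/G FRET substrate addition.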

[19] = cAMP Responsive Elements (CRE) small molecule antagonists, cell-based qHTS assay (AID 1963591; active = well fitted inhibition curve with a large enough effect in the signal ratio in the repeat runs, not every such curve was filed as active; the % refers to the signal ratio)
Outline: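 CRE-bla HEK293T cells were plated 18 h at 37 °C/5% CO2, pinned with compound in DMSO, then stimulated with NKH477 at 0.25 uM final for 3 h. LiveBLAzer B/G FRET substrate was added and plates incubated 2 h at room temperature.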

[20] = biological target: Beta-2 adrenergic receptor (Homo sapiens) (UniProt P07550); experiment: Adrenergic beta2 receptor (ADRB2) small molecule agonists, cell-based qHTS assay (AID 1963593);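 note: CHO cells stably overexpressing human ADRB2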
Outline: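 CHO cells stably over-expressing ADRB2 were plated overnight at 37C, then dosed with compounds plus a stimulation mix containing 100uM IBMX and 25uM Ro-20-1724 for 0.5hr at room temperature. cAMP was measured by HTRF competition, 1hr.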

Chain of KiSS-1 receptor (Homo sapiens) (Q969F8 whole entry, looked up): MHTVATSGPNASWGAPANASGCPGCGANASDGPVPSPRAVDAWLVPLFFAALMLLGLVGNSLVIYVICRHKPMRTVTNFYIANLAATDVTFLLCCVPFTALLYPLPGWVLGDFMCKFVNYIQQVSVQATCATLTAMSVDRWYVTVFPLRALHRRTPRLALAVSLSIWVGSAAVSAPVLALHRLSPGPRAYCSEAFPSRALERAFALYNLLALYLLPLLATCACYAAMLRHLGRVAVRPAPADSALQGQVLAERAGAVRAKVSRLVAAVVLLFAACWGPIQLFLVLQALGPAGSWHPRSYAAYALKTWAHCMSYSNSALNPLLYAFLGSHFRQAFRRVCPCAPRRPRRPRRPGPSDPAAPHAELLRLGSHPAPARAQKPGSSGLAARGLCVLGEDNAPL
Chain of 5-hydroxytryptamine receptor 2A (Homo sapiens) (P28223 whole entry, looked up): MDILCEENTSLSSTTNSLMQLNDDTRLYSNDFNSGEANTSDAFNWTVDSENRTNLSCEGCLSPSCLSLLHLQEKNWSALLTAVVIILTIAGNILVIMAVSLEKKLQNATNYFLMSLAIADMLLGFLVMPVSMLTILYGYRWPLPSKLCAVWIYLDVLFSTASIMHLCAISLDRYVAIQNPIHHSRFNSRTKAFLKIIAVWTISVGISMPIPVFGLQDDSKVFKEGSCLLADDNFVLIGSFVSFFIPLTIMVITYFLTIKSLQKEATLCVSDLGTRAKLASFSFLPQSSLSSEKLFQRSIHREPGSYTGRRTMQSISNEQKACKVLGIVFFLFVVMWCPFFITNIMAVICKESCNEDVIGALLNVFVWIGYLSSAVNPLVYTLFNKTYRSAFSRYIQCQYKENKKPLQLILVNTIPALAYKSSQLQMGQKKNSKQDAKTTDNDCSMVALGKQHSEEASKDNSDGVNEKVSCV
Chain of D(2) dopamine receptor (Homo sapiens) (P14416 whole entry, looked up): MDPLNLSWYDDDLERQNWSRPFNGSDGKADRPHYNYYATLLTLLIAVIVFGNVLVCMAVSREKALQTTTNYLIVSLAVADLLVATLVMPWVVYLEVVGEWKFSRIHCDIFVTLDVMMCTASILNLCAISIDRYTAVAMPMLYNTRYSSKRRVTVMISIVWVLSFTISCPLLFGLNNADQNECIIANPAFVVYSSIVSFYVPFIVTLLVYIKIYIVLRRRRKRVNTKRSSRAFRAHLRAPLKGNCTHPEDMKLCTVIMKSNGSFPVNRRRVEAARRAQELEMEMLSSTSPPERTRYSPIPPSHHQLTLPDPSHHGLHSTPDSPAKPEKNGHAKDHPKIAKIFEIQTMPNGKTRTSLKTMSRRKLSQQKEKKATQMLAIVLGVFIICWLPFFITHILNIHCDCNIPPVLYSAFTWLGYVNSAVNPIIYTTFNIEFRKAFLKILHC
Chain of Beta-2 adrenergic receptor (Homo sapiens) (P07550 whole entry, looked up): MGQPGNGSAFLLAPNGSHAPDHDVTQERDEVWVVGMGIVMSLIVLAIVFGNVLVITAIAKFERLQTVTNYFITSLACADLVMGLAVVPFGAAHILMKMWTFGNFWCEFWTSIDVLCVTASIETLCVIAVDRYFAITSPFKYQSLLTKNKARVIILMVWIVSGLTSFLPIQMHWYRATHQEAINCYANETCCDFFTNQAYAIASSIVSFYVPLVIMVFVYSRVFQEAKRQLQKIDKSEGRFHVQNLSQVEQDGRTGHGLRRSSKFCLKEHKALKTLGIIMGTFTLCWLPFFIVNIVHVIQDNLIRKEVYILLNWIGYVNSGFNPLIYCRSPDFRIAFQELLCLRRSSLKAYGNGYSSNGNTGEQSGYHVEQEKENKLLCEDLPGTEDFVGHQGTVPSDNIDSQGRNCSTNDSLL
Chain of Gonadotropin-releasing hormone receptor (Homo sapiens) (P30968 whole entry, looked up): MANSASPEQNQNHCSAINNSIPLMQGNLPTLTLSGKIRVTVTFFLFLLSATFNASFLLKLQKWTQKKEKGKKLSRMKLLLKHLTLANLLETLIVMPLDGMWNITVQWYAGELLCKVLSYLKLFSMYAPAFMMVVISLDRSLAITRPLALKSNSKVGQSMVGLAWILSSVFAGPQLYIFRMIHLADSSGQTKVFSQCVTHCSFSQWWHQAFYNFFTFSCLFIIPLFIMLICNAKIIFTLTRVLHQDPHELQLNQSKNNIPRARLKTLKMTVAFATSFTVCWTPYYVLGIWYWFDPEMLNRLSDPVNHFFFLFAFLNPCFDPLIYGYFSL
Chain of Muscarinic acetylcholine receptor M1 (Homo sapiens) (P11229 whole entry, looked up): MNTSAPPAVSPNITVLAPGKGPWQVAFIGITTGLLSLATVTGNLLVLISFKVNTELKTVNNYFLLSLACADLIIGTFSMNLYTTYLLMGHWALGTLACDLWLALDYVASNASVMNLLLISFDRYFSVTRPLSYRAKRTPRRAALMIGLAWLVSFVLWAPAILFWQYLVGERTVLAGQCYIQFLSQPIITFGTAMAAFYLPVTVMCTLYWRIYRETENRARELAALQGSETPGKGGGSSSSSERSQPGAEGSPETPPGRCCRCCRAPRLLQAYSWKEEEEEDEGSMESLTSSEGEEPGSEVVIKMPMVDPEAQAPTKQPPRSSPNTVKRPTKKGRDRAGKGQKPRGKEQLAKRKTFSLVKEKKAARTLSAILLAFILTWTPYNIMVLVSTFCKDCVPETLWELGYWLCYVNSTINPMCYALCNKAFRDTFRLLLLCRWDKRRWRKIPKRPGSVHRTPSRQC

Structure (SMILES) | Potency [1] | Potency [2] | Potency [3] | outcome [4] | outcome [5] | Potency [6] | Potency [7] | Potency [8] | Potency [9] | Potency [10] | Potency [11] | Potency [12] | Potency [13] | Potency [14] | Potency [15] | Potency [16] | Potency [17] | Potency [18] | Potency [19] | Potency [20]
CCCC1CCCC(=O)O1 (configuration not stated) | inactive | inactive | inactive | inactive | inactive | inactive | inactive | inactive | inactive | inactive | inactive | inactive | inactive | inactive | inactive | inactive | – | – | – | –
CC(Oc1cc(Cl)ccc1Cl)C(=O)O (configuration not stated) | inactive | inactive | inactive | inactive | inactive | inactive | inactive | inactive | inactive | inactive | inactive | inactive | inactive | inactive | inactive | inactive | inactive | – | – | –
Cc1cccc(C)c1OCC(=O)N[C@@H](Cc1ccccc1)[C@@H](O)C[C@H](Cc1ccccc1)NC(=O)[C@H](C(C)C)N1CCCNC1=O | inactive | inactive | inactive | inactive | inactive | inactive | inactive | inactive | inactive | inactive | inactive | – | inactive | inactive | inactive | inactive | inactive | – | – | –
Cc1cc(O)c(C(C)(C)C)cc1Sc1cc(C(C)(C)C)c(O)cc1C | 13.7 µM (active) | inactive | inactive | inactive | inactive | inactive | inactive | 9.11 µM (active) | 20.4 µM (active) | 5.75 µM (active) | inactive | 43.6 µM (active) | 26.5 µM (active) | 48.9 µM (active) | – | 21.6 µM (active) | 27.3 µM (active) | – | – | –
CCCCCCCC[P+](CCCCCCCC)(CCCCCCCC)CCCCCCCC | 4.83 µM (active) | inactive | inactive | inactive | inactive | inactive | inactive | 8.09 µM (active) | 20.3 µM (active) | 2.56 µM (active) | inactive | 24.4 µM (active) | inactive | inactive | inactive | 13.6 µM (active) | inactive | – | – | –
O=C(O)CCCCCCC(=O)O | inactive | inactive | inactive | inactive | inactive | inactive | inactive | inactive | inactive | inactive | inactive | inactive | inactive | – | – | inactive | inactive | inactive | inactive | inactive
O=C1CCCCCCCCCCC(=O)OCCO1 | inactive | inactive | inactive | inactive | inactive | inactive | inactive | inactive | inactive | inactive | inactive | – | inactive | inactive | inactive | inactive | inactive | – | – | –
Cc1ccc(-n2nc(C(C)(C)C)cc2NC(=O)Nc2ccc(OCCN3CCOCC3)c3ccccc23)cc1 | inactive | inactive | inactive | inactive | inactive | inactive | inactive | inactive | inactive | inactive | inactive | inactive | inactive | inactive | inactive | inactive | – | – | – | –
